Compound activity from PubChem BioAssay.
A549 viability – A549 cytotoxicity, counter-screen for Nrf2 inhibitors; Potency, µM (series often up to 46 µM), actives largely listed as inhibitors; A549 ARE-Fluc cells, CellTiter-Fluor viability, 18-24 h; AID 504648; 390,000 compounds, 0.16% hits
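A549 ARE-Fluc cells in 5% FBS OPTI-MEM, 5000 cells/well, rested 2 h then exposed to compounds in concentration-response for 18-24 h at 37 °C. Viability by CellTiter-Fluor fluorescence (Ex 405/Em 525) after 30 min; luciferase luminescence (BugLite, 15 min, RT) read afterwards.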
Nrf2 block – blocks Nrf2 signaling. A549 ARE-Fluc reporter, luciferase luminescence, 18-24 h. Potency, µM (series often up to 46 µM), usual class: inhibitors. 360,000 compounds, 2.1% hits; also: nearly all actives have a fitted effect of over 60% in size
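In this cell-based qHTS, ARE-driven firefly luciferase in A549 cells reports Nrf2 activity; the luminescent signal after BugLite lysis is the measured value, with a prior CellTiter-Fluor read for cell health.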
PI4K2A inh – PI4K2A (human) kinase inhibition; Q9BTU6; purified PI4K2A, ADP-Glo luminescence, 1 h; hits give low values; activity change, negative = inhibition, % at 76.9 µM; 420,000 compounds, 0.13% hits; in the data active = activity change below about -50%; inconclusive = mostly about -30% to -49%
Target sequence (Q9BTU6 whole entry, looked up): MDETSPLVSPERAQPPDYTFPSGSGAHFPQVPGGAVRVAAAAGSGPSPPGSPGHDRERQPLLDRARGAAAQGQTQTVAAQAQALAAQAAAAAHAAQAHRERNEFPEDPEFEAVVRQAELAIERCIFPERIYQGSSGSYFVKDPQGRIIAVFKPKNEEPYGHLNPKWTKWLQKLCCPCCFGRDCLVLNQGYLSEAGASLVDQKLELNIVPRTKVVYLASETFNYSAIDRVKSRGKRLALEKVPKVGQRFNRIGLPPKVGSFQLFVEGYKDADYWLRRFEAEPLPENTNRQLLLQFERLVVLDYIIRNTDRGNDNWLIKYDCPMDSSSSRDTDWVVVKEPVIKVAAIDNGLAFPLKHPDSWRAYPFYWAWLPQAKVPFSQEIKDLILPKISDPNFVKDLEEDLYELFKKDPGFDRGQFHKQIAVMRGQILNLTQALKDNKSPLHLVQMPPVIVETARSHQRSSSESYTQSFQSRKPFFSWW
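ADP-Glo luminescence measured ADP generated by PI4K2A enzyme (4 ug/mL before mixing) with 1.2 mM PI substrate (pre-mix) and 300 microM ATP (pre-mix). Tris pH7.5 buffer with MgCl2, Triton X-100; 1 h reaction at ambient temperature.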
KB-3-1 cytotox – KB-3-1 parental cell cytotoxicity; KB-3-1 viability, CellTiter-Glo ATP luminescence, 72 h; 400,000 compounds, 1.4% hits; AID 1347075; Potency, µM (highest dose often 46.1 µM), usual class: cytotoxic; also: nearly all actives have a fitted effect of over 60% in size
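72 h, 37 °C compound treatment of KB-3-1 parental cells; CellTiter-Glo added, 10 min, luminescence read. Data corrected against DMSO-only plates and normalized before curve fitting.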
KB-V1 cytotox – KB-V1 MDR subline cytotoxicity | KB-V1 MDR cells viability, CellTiter-Glo, 72 h | Potency, µM (series often up to 46.1 µM), actives largely listed as cytotoxic | 400,000 compounds, 3.4% hits | AID 1347076; also: nearly all actives have a fitted effect of over 60% in size
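Potencies derive from concentration-effect curves fitted to normalized luminescence (CellTiter-Glo) of KB-V1 cells treated for 72 h at 37 degrees C in phenol-red-free DMEM containing 10% FBS.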
Giardia kill – kills Giardia lamblia; activity change, % at 7.66 µM, hits read low; Giardia lamblia trophozoite viability; AID 540267; 340,000 compounds, 0.15% hits; in the data active = activity change below about -80%; inconclusive = between about -30% and that limit;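 also: parasites exposed to compound for two days anaerobically before the ATP read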
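Luminescence from cellular ATP indicates surviving trophozoites (100 cells/well) following 48 hrs anaerobic compound treatment at 37 deg C; signal develops 15-30 min at room temperature.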
Numbers stand for hits; - = inactive; ? = inconclusive; . = not tested or not shown. Only some compounds are listed: those with a hit (about 5.7% of all), similar ones and a draw of the others. Unless noted, calls follow the shape of the dose curve; as a rule, active = well fitted curve in the direction sought with a large enough effect; inconclusive = small, poorly fitted or top-dose-only effect, or another doubt; inactive = no such curve, though single readings can be large; an effect the other way counts as inactive or inconclusive.

SMILES | A549 viability | Nrf2 block | PI4K2A inh | KB-3-1 cytotox | KB-V1 cytotox | Giardia kill
C=CCN1[C@H](CC(C)C)COc2cc(N3CCSCC3)ccc2S1(=O)=O | . | . | - | . | . | .
O=C(O)Cc1nnc(-c2cc3ccccc3[nH]2)s1 | - | ? | . | . | . | .
COc1ccc(Cn2nnnc2C(c2ccccc2)N2CCN(c3ccccc3)CC2)cc1 (centres undefined) | - | - | . | ? | ? | -
Cc1cccc(NC(=O)C2CCCN2S(=O)(=O)c2cccnc2)c1C (centres undefined) | . | . | - | . | . | .
COc1c(C(C)(C)C)cc(S(=O)(=O)N2c3ccccc3C[C@H]2C)cc1C(C)(C)C | . | . | - | . | . | .
COc1cc(CNn2nnnc2N)cc(Br)c1OCC(=O)NC(C)(C)C | - | - | - | - | - | -
Cc1ccc(-n2ncc3c(=O)n(Cc4cccnc4)cnc32)cc1 | - | ? | - | 18µM | 12µM | -
Cc1ccc(C)c(NS(=O)(=O)c2cc(C(=O)Nc3cccc(N(C)S(C)(=O)=O)c3)ccc2C)c1 | - | ? | - | ? | ? | -
O=S(=O)(c1ccc(Cl)cc1)N1CCN=C1SCc1cccc(Cl)c1 | - | ? | - | - | 20.6µM | -
O=C1C=C(NCc2ccccc2)c2ccccc2C1=O | ? | ? | -63.8 | ? | ? | -
CC1=Nc2cc(C(=O)NCC3CCCO3)ccc2Sc2ccc(Br)cc21 (centres undefined) | - | - | - | 12µM | 6.5µM | -
C/C(=N\OC(=O)c1ccc(Cl)cc1)c1nccs1 | - | - | - | - | - | -
COc1ccc(-n2c(-c3ccc(Br)cc3)n[nH]c2=S)cc1 | - | - | - | - | - | -
O=C(C1CCCN1S(=O)(=O)c1cccc([N+](=O)[O-])c1)N1CCN(c2ccccc2)CC1 (centres undefined) | . | . | - | . | . | .
Cc1cc(=O)[nH]c(SCc2cccc(Br)c2)n1 | - | . | - | - | ? | -
Cc1ccc(Nc2nc(C(=O)NCc3ccco3)cs2)cc1 | . | 9.2µM | - | - | ? | -
CCN(C(=O)COC(=O)CNC(=O)c1ccc2ccccc2c1)c1c(N)n(Cc2ccccc2)c(=O)[nH]c1=O | - | - | - | - | - | -
Cc1ccccc1OCC(=O)Nc1ccc(Cc2ccncc2)cc1 | - | 13µM | - | - | - | -
Cc1ccc(-n2nc(C)c(C(=O)NCCCN3CCN(c4ccc(F)cc4)CC3)c2-n2cccc2)cc1 | - | ? | - | 15µM | 16µM | .
COc1ccccc1C(=O)COC(=O)c1cc([N+](=O)[O-])ccc1N1CCOCC1 | - | - | - | - | ? | -
O=C(c1noc2c1CCCC2)N1CCN(c2ccccc2)CC1 | - | . | - | - | 18.4µM | -
O=C(c1ccc(Cl)cc1)N1CCC(O)(CSc2ccc(Cl)cc2)CC1 | ? | . | - | 0.0007µM | - | -
CCOC(=O)C1=C(Cc2ccc(F)cc2)C(=O)c2ccccc2C1=O | 16µM | . | - | - | - | -
CSc1nc(N(CCO)CCO)c2sc3nc(-c4ccco4)c4c(c3c2n1)CCC4 | - | ? | -56 | - | - | -
CC(=O)Oc1ccc(C2(c3ccc(OC(C)=O)cc3)Oc3ccccc3NC2=O)cc1 | . | . | - | . | . | .
SMILES | A549 viability | Nrf2 block | PI4K2A inh | KB-3-1 cytotox | KB-V1 cytotox | Giardia kill
Cc1ccc(NC(=O)C2CCCN2S(=O)(=O)c2cccc3cccnc23)cc1 (centres undefined) | - | - | - | . | . | .
Cc1cc(C(=O)Nc2c(C)nn(Cc3ccccc3Cl)c2C)no1 | - | . | - | - | 21µM | -
CC(=O)Nc1cc([N+](=O)[O-])ccc1OCc1ccccc1 | - | - | - | - | 18µM | -
Cc1cc(NC(=O)COC(=O)c2ccc(OC(F)(F)F)cc2)no1 | - | - | - | - | - | -
Cc1ccc2ncnc(NCc3ccco3)c2c1 | - | ? | . | ? | - | -
CCN(Cc1ccccc1)S(=O)(=O)c1ccc(C(=O)N(CCCN(C)C)c2nc3c(C)c(C)ccc3s2)cc1 | ? | 18µM | - | ? | ? | -
Cc1ccc(NC(=O)CN(C)S(=O)(=O)c2cccs2)cc1F | - | . | - | ? | 15µM | -
